Most compounds without a hit are left out; they make up all but 3.4% or so of the library.
FBW7 activator: human FBW7 E3 ligase activation, primary screen; Q969H0; AID 1259310; AlphaScreen FBW7–phospho-cyclin E peptide binding, activator screen; normalized activity (activation), % at 26.1 µM; 650,000 compounds, 0.13% hits; in the data active = normalized activity above about 1.9%;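 note: purified mutant Fbw7 with reduced substrate affinity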
TEAD-YAP inh: TEAD-YAP interaction inhibition. HEK-TIYL cells, TEAD-Gal4/YAP UAS-luciferase luminescence. inhibition, % at 9.12 µM. 640,000 compounds, 1.4% hits; in the data active = inhibition above about 32%
GPR151 ag: human GPR151 activation. PathHunter beta-arrestin GPR151 cells, luminescence. activation, % at 11.2 µM. 650,000 compounds, 1% hits. AID 1508602; in the data active = activation above about 4.9%
MITF primary: human MITF inhibition, primary screen. 650,000 compounds, 0.91% hits. inhibition, % at 2.6 µM. O75030. AlphaScreen MITF homodimerization, bead proximity signal; in the data active = inhibition above about 50%
Target sequence (O75030 whole entry, looked up): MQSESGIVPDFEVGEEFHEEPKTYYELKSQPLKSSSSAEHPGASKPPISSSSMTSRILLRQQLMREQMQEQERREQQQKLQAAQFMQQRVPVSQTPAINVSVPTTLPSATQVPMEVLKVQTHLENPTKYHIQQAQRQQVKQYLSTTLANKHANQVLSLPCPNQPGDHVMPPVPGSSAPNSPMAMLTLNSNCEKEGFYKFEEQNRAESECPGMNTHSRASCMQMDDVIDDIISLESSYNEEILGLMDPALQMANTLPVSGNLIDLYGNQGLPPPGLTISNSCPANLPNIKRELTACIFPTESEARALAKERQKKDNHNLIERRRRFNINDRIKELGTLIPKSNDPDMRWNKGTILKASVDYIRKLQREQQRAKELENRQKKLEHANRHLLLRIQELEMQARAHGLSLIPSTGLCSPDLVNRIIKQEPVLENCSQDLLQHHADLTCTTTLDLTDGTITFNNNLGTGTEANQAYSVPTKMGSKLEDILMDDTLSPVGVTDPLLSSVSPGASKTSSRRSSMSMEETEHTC
MITF confirm: human MITF inhibition, confirmation. shares compounds with MITF primary. AlphaScreen MITF homodimerization, biotin/His-MITF beads. inhibition, % at 2.6 µM. 4,700 compounds, 16% hits. AID 1259372;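 active = inhibition above a cutoff derived from the DMSO control wells, cut at about 28% in these data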;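 note: inhibitors lower the bead chemiluminescence by keeping MITF from dimerizing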
AS interf DR: optically interferes with AlphaScreen signal in dose response | shares compounds with MITF primary | 480 compounds, 6% hits | IC50, µM | AlphaScreen optical interference counterscreen, cell-free; call rule not given here
AlphaScreen intf2: counter-screen: compounds optically interfering with AlphaScreen; shares compounds with MITF primary; LysRS AlphaScreen counterscreen, signal interference, triplicate; inhibition, % at 2.6 µM; 4,700 compounds, 7.6% hits; AID 1259376;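 active = inhibition above a cutoff derived from the DMSO control wells, cut at about 30% in these data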
Each line names hits and unclear results; the compound was inactive in the other large screens (follow-up assays come after a bar, where shown).

O=C(CNCCCN1CCOCC1)Nc1ccc2c(c1)OCO2	MITF primary 71 | MITF confirm inactive | AlphaScreen intf2 inactive
CCOC(=O)N1CCN(C(=O)CN(c2cc(C(F)(F)F)ccc2Cl)S(=O)(=O)c2ccccc2)CC1	none
O=C(CNCc1ccccc1Cl)Nc1ccccc1N1CCCCC1	MITF primary 62 | MITF confirm inactive | AlphaScreen intf2 inactive
CCOc1ccc(C=Nc2ccc(C(=O)O)cc2)c(O)c1	none
COc1ccccc1C(=O)Nc1ccc(-c2ccn[nH]2)cc1	none
CCn1c2ccccc2c2cc(CN3CCN(C(=O)c4ccc(F)cc4)CC3)ccc21	MITF primary 55 | MITF confirm inactive | AlphaScreen intf2 inactive
N#Cc1ccc(Cl)c([N+](=O)[O-])c1	none
Cn1c(CN2CCOCC2)nnc1SCC(N)=O	none
Cc1ccc(-c2cnc3ccc(N[C@H](CO)C(C)C)nn23)cc1	none
OC1CCN(Cc2cccc(Oc3ccccc3)c2)CC1	none
COc1ccc(CN2CCc3nnc(CNC(=O)C4CCC(=O)N4)n3CC2)cc1C (stereo unspecified)	none
COc1ccccc1CN(C)CCc1ccccn1	MITF primary 67 | MITF confirm inactive | AlphaScreen intf2 inactive
Cc1ccc(C(NC(=O)/C=C\c2ccc3c(c2)OCO3)C(=O)Nc2ccc3c(c2)OCO3)cc1 (stereo unspecified)	MITF primary 68 | MITF confirm inactive | AlphaScreen intf2 inactive
CCOc1ccc(S(=O)(=O)N2CCN(CC(O)c3ccccc3)CC2)cc1 (stereo unspecified)	none
CCC(C)C(=O)NCc1nnc2n1CCN(C/C=C/c1ccco1)CC2 (stereo unspecified)	MITF primary 59.6 | MITF confirm 77.2 | AS interf DR inactive | AlphaScreen intf2 inactive
Cc1ccccc1CN1CCC(N2CCCC2)CC1	none
COC(=O)c1ccc(OCCOCCN2CC(C)OC(C)C2)cc1 (stereo unspecified)	MITF primary 51.5 | MITF confirm inactive | AlphaScreen intf2 inactive
C=CCN(CC=C)C(=O)C1CCN(Cc2cc(Br)c(O)c(OC)c2)CC1	MITF primary 69.3 | MITF confirm inactive | AlphaScreen intf2 inactive
CC(=O)CC(O)(c1ccccc1)C(F)(F)C(F)F (stereo unspecified)	none
COc1ccc(S(=O)(=O)N2CCC(N3CCC(C)CC3)CC2)cc1	MITF primary 55 | MITF confirm 34 | AS interf DR inactive | AlphaScreen intf2 inactive
c1coc(CNCCOc2ccc3ccccc3c2)c1	MITF primary 87 | MITF confirm inactive | AlphaScreen intf2 inactive
CN1C(=O)[C@H]2CN(C(=O)NC3CCCCC3)CCN2C(=O)[C@@H]1CO	MITF primary 76 | MITF confirm 71 | AS interf DR inactive | AlphaScreen intf2 inactive
O=C(NCc1cccs1)c1ncc(Cl)c(Cl)c1Cl	none
c1ccc(-n2cnc3c(NCCN4CCOCC4)nc(Nc4ccncn4)nc32)cc1	none
CCn1c2ccccc2c2nnc(N3CCN(c4ccccn4)CC3)nc21	none
CCC(Sc1nc2cc(OC)c(OC)cc2c(=O)n1CCc1ccc(Cl)cc1)C(=O)Nc1cccc(Cl)c1 (stereo unspecified)	none
CCOC(=O)N1CCN(Cc2ccc(O)c3ncccc23)CC1	MITF primary 71.0 | MITF confirm 50.0 | AlphaScreen intf2 96.9
NC1=NC(=O)/C(=C\c2ccc(-c3cccc([N+](=O)[O-])c3)o2)S1	none
Fc1cccc(-c2cnc3c(Nc4ccc5[nH]ccc5c4)nccn23)c1	none
COc1ccc2c(c1)C(C)CC(C)(C)N2C(=O)CNCCN1CCOCC1 (stereo unspecified)	MITF primary 88 | MITF confirm inactive | AlphaScreen intf2 inactive
COc1ccc(C(=O)Cn2c(=N)n(C)c3ccccc32)cc1	none
C/C=C/c1ccc(OCCCNC(C)CC)c(OC)c1 (stereo unspecified)	MITF primary 83 | MITF confirm inactive | AlphaScreen intf2 inactive
CCOC(=O)c1c(C)nc(Nc2nc3ccccc3o2)nc1-c1ccccc1	none
COc1ccccc1C(=O)Nc1ncnc2sc3c(c12)CCCC3	none
CC(C)CO/N=C1\C[C@@H](O)[C@@H](O)[C@@H]2[C@@H]3C(=O)N(Cc4ccccc4)C(=O)[C@@H]3CC[C@H]12	none (no result: TEAD-YAP inh)
O=C(Cc1cn2ccsc2n1)N/N=C/c1ccc([N+](=O)[O-])o1	MITF primary 70 | MITF confirm 92 | AlphaScreen intf2 40
COc1cccc(CN2CCN(Cc3ccc(OC)c(OC)c3OC)CC2)c1	MITF primary 66 | MITF confirm inactive | AlphaScreen intf2 inactive
C=COCCCNc1ncnc2sc(-c3ccccc3)cc12	MITF primary 61 | MITF confirm inactive | AlphaScreen intf2 inactive
